From PubChem
NS1 function inh: inhibitors of influenza NS1 protein function. Potency, µM (titrated, usually from 46.1 µM), for inactives: top-dose activity, positive = more growth. 270,000 compounds, 0.4% hits. AID 2326; calls by dose curve; also: actives are rising curves; nearly all actives have a fitted effect of over 50% in size
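A cell-based growth assay was used: compounds that relieve NS1-induced slow growth of budding yeast raise OD600. Assay medium was yeast nitrogen base with ammonium sulphate and -URA supplement, pH 6.0, with 2% galactose.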
AMA1 RON2 block: AMA1-RON2 (P. falciparum) interaction inhibition. AlphaScreen AMA1-biotinylated RON2 peptide binding. Potency, µM (titrated, usually from 58.2 µM), without a hit: at the highest dose activity change, negative = inhibition, most hits filed as inhibitors. 360,000 compounds, 0.2% hits;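 also: 0% = vehicle wells and -100% = peptide control; nearly all actives have a fitted effect of over 45% in size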
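AMA1 (3D7) with his tag at 25 nM final met compounds first, then biotinylated RON2 peptide at 25 nM; detection used donor plus acceptor beads, 10 µg/mL apiece, read by AlphaScreen after 30 min at room temperature.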
Pf growth 48h: inhibits P. falciparum growth in the first generation, 48 h; P. falciparum luciferase growth in erythrocytes, 48 h; Potency, µM (highest dose often 28.7 µM), for the others: top-dose activity change, negative = inhibition, most hits filed as inhibitors; 310,000 compounds, 5.9% hits; AID 504832; also: % is scaled to controls: 0 for no effect and ±100 for the full control effect
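Luciferase-expressing parasites in RBCs, 2% Hct / 0.1% parasitemia final; RPMI 1640 + 0.5% Albumax; 37 C, 5% CO2, one generation; luminescence read-out, lower signal = inhibition.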
Sm TGR block: S. mansoni TGR enzyme inhibition; AID 485364; Q962Y6; purified TGR, DTNB reduction, TNB absorbance 405 nm; 360,000 compounds, 3% hits; Potency, µM (top dose mostly 114 µM), inactives show top-dose activity change, negative = inhibition, hits mostly inhibitors; also: % is scaled to controls: 0 for no effect and ±100 for the full control effect; nearly all actives have a fitted effect of over 60% in size
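Kinetic colorimetric format: TGR-catalysed, NADPH-driven DTNB reduction monitored via TNB absorbance. Enzyme dispensed at 20 nM; compound exposure 15 min at room temperature before reaction start.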
Pf growth 96h: P. falciparum growth inhibition at 96 hour, primary screen for plastid delayed-death inhibitors | P. falciparum luciferase reporter growth, 96 h | Potency, µM (doses to about 28.7 µM), for inactives: top-dose activity change, negative = inhibition, actives largely listed as inhibitors | 320,000 compounds, 6.9% hits; also: % is scaled to controls: 0 for no effect and ±100 for the full control effect
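Parasite growth measured via integrated firefly luciferase reporter in P. falciparum. Infected erythrocytes at 2% hematocrit, 0.05% parasitemia final were treated 96 hours at 37 C under 5% CO2, and luminescence was read.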
* hit, by the source's call; ? = inconclusive; . = no result shown. Only some compounds are listed: those with a hit (about 11% of all), similar ones and a draw of the others. Unless noted, calls follow the shape of the dose curve; as a rule, active = well fitted curve in the direction sought with a large enough effect; inconclusive = small, poorly fitted or top-dose-only effect, or another doubt; inactive = no such curve, though single readings can be large; an effect the other way counts as inactive or inconclusive. Potency is read from the fitted curve at half-maximal effect.

SMILES | NS1 function inh | AMA1 RON2 block | Pf growth 48h | Sm TGR block | Pf growth 96h
COC(=O)[C@@]12CCCN1[C@H](c1ccc(-c3ccc(Cl)c(Cl)c3)c(OC)c1)[C@H]1C(=O)N(C)C(=O)[C@H]12 | . | -15% | . | . | .
Cc1cccnc1Nc1ncnc(N)c1[N+](=O)[O-] | . | -3% | 8% | 3% | ?
C[C@H](CCC(=O)O)[C@H]1CC[C@@H]2[C@H]3[C@@H](C[C@@H](O)[C@]21C)[C@]1(C)CC[C@H](O)C[C@@H]1C[C@@H]3O | 0% | . | -13% | . | -17%
O=C(NC1CCCCC1)C(c1cccs1)N(C(=O)c1ccccn1)c1ccccc1 (stereo not given) | 6% | -3% | -28% | -3% | ?
Cc1[nH]nc(-c2ccc(OCc3cnn(-c4ccccc4)c3)cc2O)c1Oc1ccc(F)cc1 | 19% | 16% | ? | 2% | 9.3µM*
Cc1ccccc1NC(=O)CCCn1nc(C)c2c(C)n(-c3ccccc3)nc2c1=O | 7% | -5% | -12% | 0% | ?
CC(=O)Nc1nc(C(=O)O)cs1 | . | 7% | 11% | -9% | 64%
CCOC(=O)c1c(C)n(C)c2ccc(O)c(CN(C)C)c12 | -3% | -2% | -7% | ? | 19%
COCCCNC(=S)N1CCN(S(=O)(=O)c2ccc(OC)cc2)CC1 | 2% | 28% | ? | 0% | -14%
COc1ccc(S(=O)(=O)N2CCC(C(=O)N(C)Cc3ccc(C)o3)CC2)cc1OC | . | 7% | ? | 40µM* | ?
OC(Cn1c2ccccc2c2ccccc21)C[n+]1cccc2ccccc21 (stereo not given) | 8% | -16% | 6.6µM* | -25% | 3.3µM*
Nc1c(Cl)ncnc1NCc1ccccc1 | 6% | -8% | -11% | 51% | 0.41µM*
CCOC(=O)c1c(C)[nH]c(C)c1S(=O)(=O)NCC(=O)NCc1cccc(Br)c1 | . | . | . | 9% | .
COc1ccc(CNC(=O)C(=O)NCC(c2ccco2)N2CCOCC2)cc1 (stereo not given) | -3% | 1% | 11% | -3% | 7.4µM*
CN1N=C(C(=O)N2CCc3c([nH]c4ccccc34)C2c2ccccc2Cl)CCC1=O (stereo not given) | 8% | -19% | 1.7µM* | -12% | 10µM*
CN(C)c1ccc(NC(=O)CSc2nc3ccccc3c(=O)n2CC2CCCO2)cc1 (stereo not given) | -5% | -20% | -13% | -1% | 4.1µM*
OCC1OC(n2cnc3c(=S)nc[nH]c32)C(O)C1O (stereo not given) | . | . | ? | . | 9.5µM*
CCC(C)n1c(-c2ccco2)nc2nc3ccccc3nc21 (stereo not given) | -29% | . | ? | 0% | 10µM*
CC(=O)c1ccc(OCc2cc(C(=O)N(C)Cc3ccon3)no2)cc1 | -12% | 4% | 12% | -17% | 7%
O=C(O)c1cccnc1SC1CC(=O)N(c2ccccc2)C1=O (stereo not given) | 2% | 2% | ? | 50µM* | 1%
CCCCSc1nc2c(c(C(F)(F)F)c1C#N)CCC2 | -9% | 45% | . | 1% | ?
COC(=O)c1ccccc1NC(=O)c1sc2nc(C)cc(C)c2c1NC(=O)c1ccccc1Cl | . | . | . | -4% | .
Cc1ccccc1NC(=O)N(C(C)C)C(C)C | 1% | 2% | . | 2% | 9.3µM*
COCCCNC(=O)C1Cc2cc(S(=O)(=O)N3CCCC3)ccc2N1C(C)=O (stereo not given) | -2% | 14% | 0% | 8% | -26%
Cc1ccc(-n2c(SCC(=O)NCc3ccco3)nnc2-c2cccnc2)cc1 | -1% | -13% | -19% | 45µM* | 0%
C=CC[N+](C)(C)c1ccc(CCC(=O)CCc2ccc([N+](C)(C)CC=C)cc2)cc1 | . | -7% | 0.15µM* | 2% | 0.15µM*
CN(Cc1ccccc1)C(=O)CCCn1c(=O)[nH]c2cc(Cl)ccc2c1=O | -3% | 4% | . | 2% | 15µM*
COc1cccc(NC(=O)c2ccc(N3C(=O)C4CC=C(C)CC4C3=O)cc2)c1 (stereo not given) | -2% | 0% | 18% | -11% | 1.5µM*
O=S(=O)(c1ccccc1)c1nc(-c2ccco2)oc1NCCCN1CCOCC1 | 7% | 3% | -5% | 28µM* | 43%
COc1ccc(Br)cc1CNC(=O)CCSCc1ccc(Cl)cc1 | . | . | . | 8% | .
